Assay outcomes (PubChem)
Most compounds without a hit are left out; they make up all but 3.6% or so of the library.
IkB signaling: inhibitors of IkB signaling in ABC-DLBCL cells | ABC-DLBCL IkBa-CBG/CBR dual luciferase ratio, 4 h; response scale: scaled: untreated 0%, proteasome inhibitor 100% | Potency, µM (series often up to 57.1 µM), inactives show at the highest dose IkBa stabilization activation | actives 0.04% (n = 110,000) | AID 445; active means well fitted curve in the direction sought with a large enough effect in the signal ratio, not every such curve was filed as active; inconclusive means small, poorly fitted or top-dose-only effect, or a change in a side signal; the % refers to the signal ratio;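 further: potency means the concentration at half of the fitted maximal effect; the direction sought is a rising ratio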
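Curves were fitted separately to fusion (green), unfused (red) and ratio luminescence, then classed by r2, magnitude and activity. Cells: OCI-Ly3, 4 h compound plus doxycycline at 37C; 10 uM MG-132 defined full response.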
ERK AVP inh: inhibitors of vasopressin-stimulated ERK signaling pathway; HEK293-V1b, vasopressin-stimulated pERK AlphaScreen; Potency, µM (series often up to 57.5 µM), without a hit: top-dose activity, negative = inhibition, hits mostly inhibitors; actives 0.99% (n = 72,000); further: potency means the concentration at half of the fitted maximal effect; on the % scale 0 is the no-effect control and ±100 the full control effect; nearly all actives have a fitted effect of over 55% in size
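Phosphorylated ERK1/2 detected via AlphaScreen bead proximity in lysates of V1b-expressing HEK293 cells given 25 nM vasopressin for 5 min after 30 min compound exposure (37 °C). AC50 from Hill equation; basal DMSO 0%, vasopressin 100%.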
TSHR ag: agonists of human thyroid stimulating hormone receptor; AID 926; P16473; Potency, µM (series often up to 57.1 µM), inactives show top-dose activation, most hits filed as activators; HEK293-CNG-TSHR cells (CNG channel as cAMP sensor), membrane potential dye, cAMP; actives 0.48% (n = 73,000); active means well fitted activation curve with a large enough effect in the main read-out, with a control signal flat, not every such curve was filed as active; inconclusive means small, poorly fitted or top-dose-only effect, or a change in a side signal; inactive means no such curve, though single readings can be large or run the other way; % of control where 0% means no effect;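 further: the control signal comes from parental cells without the receptor; potency means the concentration at half of the fitted maximal effect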
Target sequence (P16473 whole entry, looked up): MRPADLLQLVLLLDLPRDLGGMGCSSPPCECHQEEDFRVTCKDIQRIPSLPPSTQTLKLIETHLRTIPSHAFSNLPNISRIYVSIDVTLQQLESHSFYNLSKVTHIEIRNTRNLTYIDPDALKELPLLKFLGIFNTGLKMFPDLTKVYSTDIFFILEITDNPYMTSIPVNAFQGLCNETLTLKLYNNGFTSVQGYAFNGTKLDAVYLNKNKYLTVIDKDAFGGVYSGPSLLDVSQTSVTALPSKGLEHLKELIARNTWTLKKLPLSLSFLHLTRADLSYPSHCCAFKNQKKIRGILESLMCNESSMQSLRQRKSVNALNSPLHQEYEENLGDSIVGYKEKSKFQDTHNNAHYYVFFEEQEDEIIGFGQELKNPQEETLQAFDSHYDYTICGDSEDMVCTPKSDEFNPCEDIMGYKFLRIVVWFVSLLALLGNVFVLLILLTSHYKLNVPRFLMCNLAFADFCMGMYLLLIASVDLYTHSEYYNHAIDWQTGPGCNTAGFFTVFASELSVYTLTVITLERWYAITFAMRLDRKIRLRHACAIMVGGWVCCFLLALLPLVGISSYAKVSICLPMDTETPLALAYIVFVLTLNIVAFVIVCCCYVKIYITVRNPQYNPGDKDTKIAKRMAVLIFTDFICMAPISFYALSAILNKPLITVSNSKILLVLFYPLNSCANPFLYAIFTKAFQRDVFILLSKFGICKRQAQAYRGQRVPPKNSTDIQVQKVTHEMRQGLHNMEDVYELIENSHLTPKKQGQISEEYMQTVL
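HEK 293 cells stably expressing TSHR and a cAMP-gated CNG channel; parental CNG-only cells as counterscreen. Cells preloaded 60 min with membrane potential dye plus 100 uM RO 20-1724, then compound 30 min; fluorescence read at 590 nm.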
CRE-bla Fsk: CRE-bla signaling modulation under forskolin stimulation | CHO CRE-bla reporter (cAMP response element driving beta-lactamase), forskolin EC10, beta-lactamase ratio | AID 662 | Potency, µM (top dose mostly 38.2 µM), without a hit: at the highest dose activity change, negative = inhibition, usual class: activators | actives 2.5% (n = 71,000); active means well fitted activation curve with a large enough effect in the signal ratio, with a control signal flat, not every such curve was filed as active; inconclusive means small, poorly fitted or top-dose-only effect, or effect the other way, or a change in a side signal; the % refers to the signal ratio; further: potency means the concentration at half of the fitted maximal effect; % of control where 0% means no effect
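CRE-bla CHO reporter cells treated with compound titration plus EC10 NKH 477 (water-soluble forskolin), incubated 3 h at 37 °C; CCF4 loading 2 h at room temperature, 460/530 nm emission ratio read, AC50 values derived for positive or negative modulators.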
HEK293 cAMP cs: counter-screen for TSHR agonists: cAMP increase in parental HEK293. parental HEK293 CNG cAMP sensor, membrane potential fluorescence. Potency, µM (doses to about 57.1 µM), for the others: at the top dose activation, actives largely listed as activators. actives 2.5% (n = 73,000); further: potency means the concentration at half of the fitted maximal effect; % of control where 0% means no effect; nearly all actives have a fitted effect of over 55% in size
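Parental HEK 293 cells stably expressing a cAMP-gated CNG channel were loaded with membrane potential dye containing 100 uM RO 20-1724 for 60 min. Compound added for 30 min; depolarization read as fluorescence intensity at 590 nm.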
CHO tox 24h: CHO cell toxicity at 24 h by ATP luminescence; shares compounds with CRE-bla Fsk; CRE-bla CHO viability, ATP luminescence, 24 h; activity, negative = viability loss, % at 46.1 µM; 120 tested, under 10 active; AID 905
CHO tox 40h: CHO cell toxicity at 40 h by ATP luminescence. shares compounds with CRE-bla Fsk. CRE-bla CHO viability, ATP luminescence, 40 h. Potency, µM, for inactives: max response, most hits filed as inhibitors. 120 tested, under 10 active
CRE-luc potent: boosts CRE luciferase signal in HEK293 cells. shares compounds with CRE-bla Fsk. HEK293 CRE-luc2P, NKH477 EC10 potentiation, luminescence, 4 h. Potency, µM (top dose mostly 38.3 µM), for inactives: top-dose activity, positive = activation, usual class: activators. actives 80% (n = 120)
* hit, by the source's call; ? = inconclusive; / = not tested or not shown; ! = a repeat was not active; [ ] = remark or other dose. Unless noted, the call rests on the fitted dose curve; in most records, active means well fitted curve in the direction sought with a large enough effect; inconclusive means small, poorly fitted or top-dose-only effect, or another doubt; inactive means no such curve, though single readings can be large; an effect the other way counts as inactive or inconclusive.

SMILES	IkB signaling	ERK AVP inh	TSHR ag	CRE-bla Fsk	HEK293 cAMP cs	CHO tox 24h	CHO tox 40h	CRE-luc potent
COc1ccc(OC)c(NC(=O)c2cn(C)c(=O)c3cc(OC)c(OC)cc23)c1	0%	-25%	2%	0.79µM*	7%	-2	-12%	4µM*
COC(=O)[C@@]1(Cc2ccc(F)cc2)[C@H]2c3cc(C(=O)N(C)C)n(Cc4ccc(O)c(OC)c4)c3C[C@H]2CN1C(=O)c1ccccc1	/	18%	?	?	?	/	/	/
CCOc1ccccc1-n1nnc(S(=O)(=O)c2ccc(C)cc2)c1N	7%	/	/	/	/	/	/	/
COc1ccc(NC(=O)N2CCn3c2nc2ccccc23)cc1	?	-17%	-5%	14%	12%	/	/	/
COC(=O)c1cc(OC)c(OC)cc1NC(=O)c1ccc(Br)o1	-3%	-15%	13%	?	14%	/	/	/
CCOC(=O)c1c(-c2ccc(OC)c(OC)c2)csc1NC(=O)c1ccccc1F	-1%	/	/	/	/	/	/	/
COc1ccc(C)cc1-n1nnnc1SCn1nnc2ccccc2c1=O	1%	14%	?	3%	?	/	/	/
COc1cc(NC(=O)Cc2cccs2)cc(OC)c1	0%	-8%	0%	-17%	4%	/	/	/
O=C(Cc1ccccc1)Nc1nc2ccc(Cl)cc2c2nc(-c3ccco3)nn12	1%	-14%	?	?	?	-8	-12%	?
CCn1c2ccccc2c2cc(Nc3cc(C)nc4ncnn34)ccc21	?	25µM*	/	0.79µM*	13%	-24	?	9%
COc1cc(-c2nnc3sc(-c4ccccn4)nn23)cc(OC)c1OC	1%	13%	1%	0.025µM*	-10%	-8	-17%	?
N#CCc1nc2c3c4c(sc3ncn2n1)CCCC4	/	/	/	/	/	-4	-16%	5µM*
CCc1cccc(N2C(=O)N(Cc3c(F)cccc3Cl)c3ccccc3S2(=O)=O)c1	-1%	/	/	/	/	/	/	/
CCCN1Cc2cccc(C(=O)Nc3ccc(N4CCN(CC)CC4)cc3)c2C1=O	0%	11%	-16%	4µM*	-9%	-2	-6%	7.9µM*
CCOC(=O)CC(NC(=O)Cn1nnc(-c2ccc(C(F)(F)F)cc2)n1)c1ccc(OC)cc1 (stereo unspecified)	0%	/	/	/	/	/	/	/
CC(=O)Nc1nonc1-c1nc2ccccc2n1CC1CC1	-3%	-21%	?	5%	?	/	/	/
CCOc1ccc(-c2nnc3ccc(SCc4ccc(C(=O)OC)o4)nn23)cc1	1%	0%	7%[11.4 µM]	2µM*	28%	-22	?	2.2µM*
COc1ccc(OC)c(-n2c(SCC(C)=O)nnc2-c2cccc(S(=O)(=O)N(C)C)c2)c1	-1%	?	?	9%	?	/	/	/
Cn1nc(-c2ccc(N3CCCCC3)c(NC(=O)c3ccco3)c2)c2ccccc2c1=O	0%	1%	?	1.6µM*	?	-39	?	0.63µM*
C=CCn1c(=O)/c(=C/c2cc(OC)c(OC)c(OC)c2)s/c1=C(/C#N)c1nc2ccccc2n1C	-1%	?	-8%	1µM*	-24%	-22	-28%	1µM*
CCOC(=O)C1=C(CN2CCN(c3cccc(Cl)c3)CC2)NC(=O)NC1c1ccc(Cl)cc1 (stereo unspecified)	-2%	/	/	/	/	/	/	/
COc1cc2[nH]c(=O)n(CCC(=O)NCc3cccnc3)c(=O)c2cc1OC	0%	-23%	-2%[11.4 µM]	-6%	-2%	/	/	/
CCCCNC(=O)CN1C(=O)C(CC)Oc2ccc(Cl)cc21 (stereo unspecified)	0%	-3%	?	-1%	10µM*	/	/	/
COC(=O)c1sc(N2C(=O)C(O)=C(C(=O)c3ccc(C)o3)C2c2ccc(F)cc2)nc1C (stereo unspecified)	0%	6%	-1%[11.4 µM]	4µM*	-6%[11.4 µM]	/	/	/
CCn1c2ccccc2c2nnc(SCN3C(=O)c4ccccc4C3=O)nc21	1%	?	10%[11.4 µM]	?	12%[11.4 µM]	-12	-21%	2µM*
SMILES	IkB signaling	ERK AVP inh	TSHR ag	CRE-bla Fsk	HEK293 cAMP cs	CHO tox 24h	CHO tox 40h	CRE-luc potent
Cc1nn(-c2ccc(Cl)cc2)c2sc(C(=O)N3CCN(c4ccccn4)CC3)cc12	1%	10%	?	9%	4%	-14	-12%	1.4µM*
O=C(CSc1nnc(-c2cccc(Cl)c2)o1)N1CCc2ccccc21	5%	/	/	/	/	/	/	/
Cn1c(/C(C#N)=C/C2CC=CCC2)nc2ccccc21 (stereo unspecified)	6%	-10%	3%	-1%	-4%	-12	-16%	16µM*
Cc1ccccc1C(=O)c1cccn1CC(=O)O	/	/	13%	/	15%	/	/	/
O=c1c(O)c(-c2ccc(O)c(O)c2)oc2cc(O)ccc12	-5%[11.4 µM]	13µM*!	9%	?	-7%	-18	-16%	?
CC(C)(C)[Si](C)(C)c1c2c(nc3ccc(OCc4ccccc4)cc13)-c1cccc(=O)n1C2	/	26%	-3%	7.9µM*	8%	/	/	/
COc1nc(-c2ccccc2)ccc1-c1noc(-c2ccccc2)n1	-1%	-9%	19%	?	5%	/	/	/
CCOC(=O)c1cc(-c2ccccc2)nn1Cc1ccccc1	0%	/	/	/	/	/	/	/
COc1cc(-c2cc(=O)c3ccccc3o2)ccc1O	-3%[11.4 µM]	?	7%	2µM*	-5%	-26	?	3.2µM*
COc1ccc(C2c3c(oc4ccccc4c3=O)C(=O)N2CCN2CCOCC2)cc1OC (stereo unspecified)	-5%	-5%	7%	17%	6%	-3	-7%	14µM*
O=C1C2=CC[C@H]3C(=O)N(Cc4ccccc4)C(=O)[C@@H]3[C@@H]2[C@H](O)[C@@H]2O[C@H]12	/	-11%[11.5 µM]	-8%[11.4 µM]	/	7%[11.4 µM]	/	/	/
N#CCc1nc(CSc2nc3ccccc3s2)cs1	1%	0%	7%	0%	10%	/	/	/
COc1ccc(NC(=O)COc2ccc(-c3nn(C)c(=O)c4ccccc34)cc2)cc1	0%	/	/	/	/	/	/	/
C=CCN1C(=O)c2oc3ccccc3c(=O)c2C1c1ccc(O)c(OC)c1 (stereo unspecified)	/	/	/	/	/	6	-6%	13µM*
COc1ccc(CNc2cc(-c3ccccc3Cl)ncn2)c(OC)c1	-1%[11.4 µM]	16µM*	?	?	20µM*	/	/	/
